Drawing on PubChem BioAssay AID1851 (National Center for Advancing Translational Sciences (NCATS), 2009), this text covers activity, negative = inhibition and AC50 for 98 compounds.

About 4,000 (25%) of roughly 16,000 compounds were called active. Another 26% or so got no clear call; they are omitted. Calls follow the shape of the dose curve; as a rule, active = well fitted curve in the direction sought with a large enough effect; inconclusive = small, poorly fitted or top-dose-only effect, or effect the other way; inactive = no such curve, though single readings can be large or run the other way. The list is a sample of the results.
% is scaled to controls: 0 for no effect and ±100 for the full control effect.

For this assay, the target named is Cytochrome P450 2C9 (Homo sapiens) (UniProt P11712). In words: Cytochrome panel assay with activity outcomes. To be noted: recombinant CYP, pro-luciferin dealkylation, luminescence, p450-cyp2c9; series mostly up to 57.1 µM.
Chain of Cytochrome P450 2C9 (Homo sapiens) (P11712 whole entry, looked up): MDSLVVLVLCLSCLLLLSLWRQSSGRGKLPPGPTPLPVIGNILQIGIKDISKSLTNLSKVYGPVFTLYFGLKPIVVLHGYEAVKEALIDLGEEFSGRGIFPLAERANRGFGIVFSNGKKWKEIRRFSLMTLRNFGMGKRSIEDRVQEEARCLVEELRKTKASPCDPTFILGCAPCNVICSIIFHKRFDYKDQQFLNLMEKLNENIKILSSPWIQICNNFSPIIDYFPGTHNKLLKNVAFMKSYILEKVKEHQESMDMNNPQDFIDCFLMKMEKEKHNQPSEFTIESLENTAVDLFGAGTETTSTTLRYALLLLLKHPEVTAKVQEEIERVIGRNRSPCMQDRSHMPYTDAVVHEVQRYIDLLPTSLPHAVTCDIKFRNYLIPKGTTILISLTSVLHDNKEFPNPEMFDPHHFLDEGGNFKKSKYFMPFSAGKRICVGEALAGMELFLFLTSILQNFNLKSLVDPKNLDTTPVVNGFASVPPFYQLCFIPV
In the case of `CN[C@@H](c1ccncc1)[C@@H](NC)c1ccncc1`, the activity, negative = inhibition is -8.04% [at 11.4 µM] (inactive). Consider `COc1ccc2[nH]cc(CCNc3ncnc4ccc(-c5ccccc5OC)cc34)c2c1`, for which the AC50 (in general, the concentration at which the activity in the assay is half-maximal) is 0.251 µM (active). On to `Cc1ccc(NC(=S)N2CCN(C3CCCCC3)CC2)cc1`, for which the AC50 result is “inactive”.

For the compound `COc1cc(OC)c(C2N(c3cc(C)on3)C(=O)C3CCCN32)cc1OC` (stereo not drawn), the AC50 entry is “inactive”.

Turning to `Nc1nc(N)c(CCCCc2ccccc2)c(N)n1`, the activity, negative = inhibition is 5.71% [at 11.4 µM] (inactive). For the compound `CCCc1nc2sc3ccccc3c(=O)c2c(=O)n1CCOC`, the AC50 result was “inactive”. For `Cc1ccccc1OCCCN1CCCC1`, the AC50 result was “inactive”. On the same count and under the same terms, in the case of `CC(C)Cn1c(=O)n(C)c(=O)c2[nH]cnc21` it was “inactive”; in that of `O=C(Nc1ccc(F)cc1Cl)c1ccc2c(=O)n3c(nc2c1)CCCCC3`, “inactive”; in that of `CC1(C)OC(C(N)=O)C(C(N)=O)O1` (stereo not drawn), “inactive”. Still for that read-out and setting: in the case of `COc1ccc(Oc2ncc3nc(CCc4ccccc4)c(=O)n(CCC#N)c3n2)cc1` it was 10 µM (active); in that of `Cn1c(=O)n(-c2ccc(Cl)cc2)c(=O)c2c3c(sc21)COC(C)(C)C3`, 10 µM (active); in that of `O=c1c2ccccc2nc2n1CCC2`, “inactive”. Same read-out and setting: in the case of `COC(=O)N1CCC2(CCCN(Cc3nccs3)C2)CC1` it was “inactive”; in that of `COCCn1c(=O)c(-c2cccc(C#N)c2)nc2cnc(N(C)C)nc21`, “inactive”; in that of `c1ccc2c(c1)oc1c(NCCCn3ccnc3)ncnc12`, 0.447 µM (active). With `COc1ccc(N(CC(=O)Nc2cccc(C)c2)S(=O)(=O)c2c(C)n[nH]c2C)cc1`, the AC50 was 1.41 µM (active).

`c1ccc(CCNc2ccccn2)nc1`: the activity, negative = inhibition was -7.63% [at 11.4 µM] (inactive). On to `COc1ccc(C(=O)N2CCC3(CC2)CCN(c2ncccn2)CC3)cc1`, for which the AC50 entry was “inactive”. As for `CN1CCC(=C2c3ccccc3Sc3ccccc32)CC1`, the AC50 entry was “inactive”. For `Nc1nc2c(ncn2COC(CO)CO)c(=O)[nH]1`, the AC50 result is “inactive”.

`CC(=O)C[C@H](O)[C@@H](NC(=O)OC(C)(C)C)C(C)C`: the activity, negative = inhibition is -4.41% [at 11.4 µM] (inactive). On to `CC(=O)N1CCN(S(=O)(=O)c2ccccc2)C1c1ccccc1` (stereo not drawn), for which the AC50 result was “inactive”.

Take `COC(=O)[C@@]1(Cc2ccc(F)cc2)[C@H]2c3cc(C(=O)N4CCCC4)n(Cc4c(CO)[nH]cc(C)c4=O)c3C[C@H]2CN1C(=O)c1ccccc1`: the AC50 is 10 µM (active).

For `C/C(=N/OC(=O)c1cccc(Cl)c1)c1nccs1`, the AC50 entry was “inactive”. The same measure, in the same setting: in the case of `CNc1cc(CSC)nc(SCc2ccc(Cl)c(Cl)c2)n1` it was 8.91 µM (active); in that of `CC(C)Nc1nc(Oc2ccc(Cl)cc2)cc(C(F)(F)F)n1`, 15.8 µM (active). For the compound `CC(C)C(C(=O)O)N1C(=O)/C(=C/C=C/c2ccco2)SC1=S` (stereo not drawn), the AC50 was 6.31 µM (active).

On to `COc1nc(C)nc(Cl)c1NC1=NCCN1`, for which the AC50 entry was “inactive”. Same read-out and setting: in the case of `Cc1sc(NC(=O)C(C)C)c(C(=O)Nc2ccccc2)c1C` it was 12.6 µM (active). The same measure, in the same setting: in the case of `Cc1ccc(C(=O)NNC(=S)NC(=O)c2ccc(Cl)cc2)cc1` it was 2 µM (active); in that of `O=C(Nc1ccccc1N1CCOCC1)c1cnccn1`, 2 µM (active). The same measure, in the same setting: in the case of `Cc1ccc(SCCNC(=S)Nc2ccc(C)c(C)c2)cc1` it was 12.6 µM (active). Regarding `CC1CCN(S(=O)(=O)c2ccc3c(c2)C(=NO)c2cc(S(=O)(=O)N4CCC(C)CC4)ccc2-3)CC1`, the AC50 is 3.98 µM (active). Same read-out and setting: in the case of `CCCCOc1ccc(S(=O)(=O)Nc2cccnc2)cc1` it was 1.26 µM (active); in that of `COC(=O)CNC(c1ccccc1Cl)c1cc(Br)ccc1NC(=O)CCN1CCOCC1` (stereo not drawn), 15.8 µM (active). As for `CCCC(C(=O)OCCN(CC)CC)(c1ccccc1)c1ccccc1`, the activity, negative = inhibition was -47.9% [at 25.6 µM] (inactive).

For `COCCn1c(=O)c(-c2cc(F)cc(F)c2)nc2cnc(N3CCNCC3)nc21`, the AC50 is 1.26 µM (active).

In the case of `CN(C)c1nc(-c2ccoc2)nc2ccccc12`, the activity, negative = inhibition is 21.3% [at 2.29 µM] (inactive).

With `Cn1nnnc1SCc1ccccc1[N+](=O)[O-]`, the AC50 result is “inactive”. For the compound `O=C(Nc1nc2ccccc2n1Cc1ccccc1)c1ccc(COc2ccccc2[N+](=O)[O-])o1`, the AC50 was 2 µM (active). For the compound `CC(C)NC(=O)N1CC[C@@]2(CCCN(C(=O)c3cccn3C)C2)C1`, the AC50 entry is “inactive”. Consider `Cc1ccc(C(=O)CNc2nc3c(c(=O)[nH]c(=O)n3C)n2Cc2ccccc2)cc1`, for which the AC50 was 0.891 µM (active). Take `COC(=O)[C@@H]1O[C@@H](c2c(OC)c(OC)c(C)c(OC)c2OC)[C@H](C)[C@@H](O)[C@@H]1C`: the activity, negative = inhibition was 14.6% [at 11.4 µM] (inactive). In the case of `CCOC(=O)CSC1=C(C#N)C(c2sccc2C)CC(=O)N1` (stereo not drawn), the AC50 was 12.6 µM (active). On the same count and under the same terms, in the case of `O=C(NNC(=O)C1CC(c2cccnc2)=NO1)Nc1cccc(F)c1` (stereo not drawn) it was “inactive”; in that of `CCOC(=O)C1CCCN(C(=O)c2cc3nc(-c4ccc5c(c4)OCO5)cc(C(F)(F)F)n3n2)C1` (stereo not drawn), 6.31 µM (active). With `Cc1nc2ccccc2n1CC(=O)N/N=C\C=C\c1ccccc1`, the AC50 was 7.08 µM (active).

For `CC[N+](CC)(CC)CC(=O)Nc1c(C)cccc1C`, the AC50 entry was “inactive”. Consider `COc1ccc(-c2nc3c([nH]2)c(=O)n(C)c(=O)n3C)c(OC)c1`, for which the AC50 result was “inactive”.

Turning to `CC(=O)OC[C@H]1O[C@@H](O/N=C2/[C@H]3O[C@@H]3[C@@H](O)[C@H]3[C@H]2CCn2c(=O)n(-c4ccccc4)c(=O)n23)[C@H](OC(C)=O)[C@@H](OC(C)=O)[C@@H]1OC(C)=O`, the activity, negative = inhibition was 10.3% [at 11.4 µM] (inactive).

On to `O=C(CNS(=O)(=O)c1ccc(Br)s1)N1CCC(N2CCCCC2)CC1`, for which the AC50 entry is “inactive”.

With `O=C(Nc1cccc(C(F)(F)F)c1)c1n[nH]c(Cn2cncn2)n1`, the AC50 is 4.47 µM (active). As to `CC(=O)Nc1ccc(N2C(=O)CC(c3ccccc3)CC2=O)cc1`, the AC50 entry is “inactive”. The same measure, in the same setting: in the case of `Cc1ccccc1CSc1nnc(-c2cccs2)n1Cc1ccco1` it was 11.2 µM (active); in that of `COC(=O)[C@@]1(Cc2ccc(OC)cc2)[C@@H]2C(=CC(=O)[C@H]2CC(=O)C(=O)N2CCCC2)CN1C(=O)c1ccccc1`, 10 µM (active); in that of `CN(C)c1ncc2nc(-c3ccc(F)cc3)c(=O)n(C[C@H]3CCCO3)c2n1`, “inactive”. Same read-out and setting: in the case of `Cc1ccc(C(=O)NNC(=O)CSc2nnc(-c3ccncc3)n2-c2ccc(C)cc2)cc1` it was 5.01 µM (active). Turning to `CCOc1ccc(C(F)(F)F)cc1NC(=O)c1ccc(OC)c([N+](=O)[O-])c1`, the AC50 entry is “inactive”.

On to `Clc1ccc(C2=C3CCCCn4c(-c5ccccc5)c[n+](c43)C2)cc1`, for which the AC50 result is “inactive”.

With `O=C(c1[nH]o[n+](=O)c1C(=O)c1csc2ccccc12)c1csc2ccccc12`, the AC50 is 1.58 µM (active). Same read-out and setting: in the case of `COc1ccc(C(=O)NNC(=O)Cc2ccc(-c3ccccc3)cc2)cc1OC` it was “inactive”. Turning to `CCC(C(=O)Nc1cccc(C(F)(F)F)c1)c1ccccc1` (stereo not drawn), the AC50 is 2.82 µM (active). With `Cc1ccc(-n2c(O)c(/C=N/n3cnnc3)c3ccccc3c2=O)cc1`, the AC50 was 0.794 µM (active). For `COc1cccc(Cn2c(=O)c(-c3cccs3)nc3cnc(N(C)C)nc32)c1`, the AC50 result is “inactive”.

Take `Cc1ccc(C(=O)COC(=O)CNC(=O)C(c2ccccc2)c2ccccc2)cc1[N+](=O)[O-]`: the AC50 entry is “inactive”. For `Cc1ccc2c(c1)N(CC(=O)NC1CCC(C)CC1)C(=O)CO2` (stereo not drawn), the AC50 result was “inactive”.

Take `COCCNc1ncnc2ccc(-c3ccoc3)cc12`: the activity, negative = inhibition was 0.323% [at 2.29 µM] (inactive).

As for `COC(=O)c1cc(C#N)c(Oc2ccc(OC)cc2)nc1C`, the concentration at half-maximal activity (AC50) is 14.1 µM (active). On to `Cc1nn(C)c(C(=O)NNC(=S)Nc2ccc(Cl)cc2)c1[N+](=O)[O-]`, for which the AC50 was 6.31 µM (active). In the case of `COc1cccc(-c2cncnc2NCc2cnc(C)cn2)c1`, the activity, negative = inhibition was 4.41% [at 2.29 µM] (inactive). For `CCc1cccc2c3c([nH]c12)[C@@](CC)(CC(=O)O)OCC3`, the AC50 entry was “inactive”. As to `C/C(=N\NC(=O)c1ccc(Br)cc1)c1ccccc1`, the AC50 result is “inactive”. Still for that read-out and setting: in the case of `COc1ccc(NC(=O)N2CCCC3(CCN(C(=O)c4cc(C(F)(F)F)cc(C(F)(F)F)c4)CC3)C2)cc1` it was “inactive”; in that of `COc1cccc(/C=N/Nc2nc(N3CCCC3)nc(N3CCCC3)n2)c1O`, 12.6 µM (active).

Regarding `COc1cccc(-c2cncnc2NCCN2CCOCC2)c1`, the activity, negative = inhibition was 1.81% [at 2.29 µM] (inactive). For `CN(C)CC/C=C1\c2ccccc2COc2ccccc21`, the AC50 entry was “inactive”. On the same count and under the same terms, in the case of `Cc1ccc(-n2ccc(=O)c(-c3ccnc(SCc4cccc(Cl)c4)n3)n2)cc1` it was 3.16 µM (active); in that of `CCOc1ccc(-c2nnc(-c3ccncc3)o2)cc1`, 12.6 µM (active). In the case of `Cc1cc(C)nc(SCC(=O)Nc2ccccc2[N+](=O)[O-])n1`, the AC50 entry is “inactive”. The same measure, in the same setting: in the case of `CCC(=O)NC(NCC1CCCO1)C(Cl)(Cl)Cl` (stereo not drawn) it was “inactive”.

On to `CC(C)CNC(=O)O`, for which the activity, negative = inhibition was -4.26% [at 11.4 µM] (inactive). For `COc1ccc(N2C(=O)c3ccccc3NC2c2ccc(OC)c(CSc3ccccn3)c2)cc1` (stereo not drawn), the AC50 was 1.12 µM (active). On the same count and under the same terms, in the case of `Cc1ccc(C(=O)N/C(=C\c2ccc([N+](=O)[O-])cc2)C(=O)NCCc2ccccc2)cc1` it was “inactive”; in that of `COc1ccc(O)c(/C=N/NC(=O)c2ccc(OCc3cccc(Br)c3)cc2)c1`, “inactive”. On to `CN(C)CCO[C@](C)(c1ccccc1)c1ccccn1`, for which the AC50 entry is “inactive”. On the same count and under the same terms, in the case of `CC1(C)S[C@@H]2[C@H](NC(=O)[C@@H](NC(=O)N3CCNC3=O)c3ccccc3)C(=O)N2[C@H]1C(=O)O` it was “inactive”; in that of `COc1ccccc1OCCOc1ccc(/C=C2/C(=N)N3OC(C)=CC3=NC2=O)cc1OC`, “inactive”; in that of `COc1ccc2nc(N3C(=O)CC(Cc4ccc(Cl)cc4)C3=O)sc2c1` (stereo not drawn), 12.6 µM (active). The same measure, in the same setting: in the case of `CCCCCSc1nncc(=O)[nH]1` it was 4.47 µM (active); in that of `Cc1cc2c(s1)CCCCC(=O)N2`, “inactive”; in that of `CCc1ccc(C(=O)N2CCC(c3nc4ccccc4s3)CC2)cc1`, 1.58 µM (active). In the case of `Clc1ccccc1CSc1nnc(-c2ccncc2)o1`, the AC50 is 0.447 µM (active).

On to `CCCCCOC(=O)CSc1nnc(-c2ccccc2)c(=O)[nH]1`, for which the AC50 was 2 µM (active). For the compound `O=c1cnc2cnc(Oc3ccccc3)nc2n1CCc1ccccc1`, the AC50 was 3.16 µM (active). In the case of `COc1ccc(NC2=NC(=S)N(c3ccc(C)cc3)C23CCCCC3)cc1`, the AC50 entry is “inactive”. Consider `Cc1cccc(NC(=O)c2ccc([N+](=O)[O-])o2)n1`, for which the AC50 result was “inactive”.

For `COc1ccc(CNc2ccnc(-c3ccccc3OC)n2)c(OC)c1`, the activity, negative = inhibition was 14.7% [at 2.29 µM] (inactive).
